The values below come from PubChem BioAssay (Tox21).

Structures are written as SMILES. Where “and” joins values, the source holds several entries; their conditions need not be identical. Identical values can stand only once. Results filed as inconclusive are left out. Some structures have more than one record in an assay (separate samples or runs), and their calls can disagree. Calls of active or inactive are those of the source. Unless noted, calls follow the shape of the dose curve; as a rule, active = well fitted curve in the direction sought with a large enough effect in the repeat runs; inconclusive = weak or mixed curves; inactive = no such curve, though single readings can be large; an effect the other way counts as inactive or inconclusive.

Assay [1] in a line: qHTS assay to identify small molecule agonists of the hypoxia (HIF-1) signaling pathway (AID 1224846; active = well fitted activation curve with a large enough effect in the signal ratio in the repeat runs, not every such curve was filed as active; the % refers to the signal ratio). An outline of the steps: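 Compounds added to ME-180 cells carrying hypoxia-response-element beta-lactamase reporter (0.5% dialyzed FBS, 5 h preplating), 17 h at 37C; agonist activity detected by CCF4-AM B/G FRET read-out.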
For orientation: Quantitative high-throughput screening tests each substance at several concentrations.

Assay [2] can be described thus: qHTS RealTime-Glo MT Cell Viability Assay in HepG2 cells - 24 hour (AID 1224867). Also: nearly all actives have a fitted effect of over 50% in size. Also: potency is read from the fitted curve at half-maximal effect. An outline of the steps: (§1)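 HepG2 cells were seeded at 600 cells/well together with NanoLuc luciferase and a cell-permeant prosubstrate, preincubated 5 h at 37 C/5% CO2, then pin-dosed with compounds in DMSO. Nonlytic luminescence from viable cells was read at each time point.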
Assay [3] can be described thus: qHTS RealTime-Glo MT Cell Viability Assay in HEK293 cells - 32 hour (AID 1224868). Also: nearly all actives have a fitted effect of over 50% in size. Also: potency is read from the fitted curve at half-maximal effect. In a few lines:
(§2)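 HEK293 cells were seeded at 600 cells/well together with NanoLuc luciferase and cell-permeant prosubstrate, preincubated 5 h at 37 C/5% CO2, then given compound in DMSO by pintool. Luminescence from viable-cell prosubstrate reduction was read repeatedly over 40 h.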

Assay [4] in a line: A CellTox Green Cytotoxicity Assay to monitor cytotoxicity in HEK293 cells - 0 hour (AID 1224869). Also: nearly all actives have a fitted effect of over 50% in size. An outline of the steps:
(§3)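 Fluorescence from a DNA-binding dye excluded by viable cells was measured repeatedly in the same HEK293 wells (600 cells/well) during continuous compound exposure at 37 C. Each assay gives one read point: 0, 8, 16, 24, 32 or 40 h.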

Assay [5] in a line: qHTS RealTime-Glo MT Cell Viability Assay in HepG2 cells - 40 hour (AID 1224870). Also: nearly all actives have a fitted effect of over 50% in size. Also: potency is read from the fitted curve at half-maximal effect. In a few lines:
(§4)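 HepG2 cells mixed with RealTime-Glo MT reagents (NanoLuc plus cell-permeant prosubstrate) were seeded at 600 cells/well, incubated 5 h at 37 C/5% CO2, then pinned with compounds in DMSO; nonlytic luminescence tracked viability during 40 h treatment.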

Assay [6] can be described thus: qHTS RealTime-Glo MT Cell Viability Assay in HEK293 cells - 16 hour (AID 1224872). Also: nearly all actives have a fitted effect of over 50% in size. Also: potency is read from the fitted curve at half-maximal effect. In a few lines:
as §2

A short description of assay [7]: qHTS RealTime-Glo MT Cell Viability Assay in HepG2 cells - 8 hour (AID 1224873). Also: nearly all actives have a fitted effect of over 55% in size. In a few lines: as §4
The nature of assay [8]: qHTS RealTime-Glo MT Cell Viability Assay in HEK293 cells - 40 hour (AID 1224874). Also: nearly all actives have a fitted effect of over 50% in size. Also: potency is read from the fitted curve at half-maximal effect. Particulars: RealTime-Glo luminescence; max response: stronger effect = lower value. In a few lines:
(§5)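 Luminescence, which tracks viable cell number through reduction of the prosubstrate to a NanoLuc substrate, was read over continuous 37 C culture. Cells (600/well) were premixed with reagent and rested 5 h before 23 nL of compound in DMSO was pinned.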

Assay [9] in a line: A CellTox Green Cytotoxicity Assay to monitor cytotoxicity in HEK293 cells - 24 hour (AID 1224875). Also: nearly all actives have a fitted effect of over 45% in size. Also: potency is read from the fitted curve at half-maximal effect. In a few lines: as §3
Assay [10] can be described thus: A CellTox Green Cytotoxicity Assay to monitor cytotoxicity in HepG2 cells - 16 hour (AID 1224876). Also: nearly all actives have a fitted effect of over 45% in size. Also: potency is read from the fitted curve at half-maximal effect. In a few lines: (§6)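 Real-time cytotoxicity: fluorescence of a cell-impermeant cyanine dye binding DNA of dead HepG2 cells, measured repeatedly (0–40 h) during compound exposure at 37 C. Cells seeded 600/well with reagent, dosed after 5 h.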
Assay [11] in a line: qHTS RealTime-Glo MT Cell Viability Assay in HepG2 cells - 32 hour (AID 1224877). Also: nearly all actives have a fitted effect of over 55% in size. Also: potency is read from the fitted curve at half-maximal effect. An outline of the steps: as §1
Assay [12] can be described thus: A CellTox Green Cytotoxicity Assay to monitor cytotoxicity in HepG2 cells - 24 hour (AID 1224878). Also: nearly all actives have a fitted effect of over 45% in size. Also: potency is read from the fitted curve at half-maximal effect. In a few lines:
as §6

Assay [13] can be described thus: A CellTox Green Cytotoxicity Assay to monitor cytotoxicity in HepG2 cells - 40 hour (AID 1224879). Also: nearly all actives have a fitted effect of over 40% in size. Also: potency is read from the fitted curve at half-maximal effect. An outline of the steps: as §6
Assay [14] in a line: A CellTox Green Cytotoxicity Assay to monitor cytotoxicity in HEK293 cells - 40 hour (AID 1224871). Also: nearly all actives have a fitted effect of over 45% in size. Also: potency is read from the fitted curve at half-maximal effect. In a few lines: as §3
Assay [15] can be described thus: qHTS RealTime-Glo MT Cell Viability Assay in HEK293 cells - 0 hour (AID 1224880). An outline of the steps: as §5
Assay [16] is described as follows: A CellTox Green Cytotoxicity Assay to monitor cytotoxicity in HEK293 cells - 32 hour (AID 1224881). Also: nearly all actives have a fitted effect of over 40% in size. In a few lines:
as §3

A short description of assay [17]: qHTS assay to identify small molecule agonists of H2AX - cell viability counter screen (AID 1224847; calls by dose curve; also: nearly all actives have a fitted effect of over 30% in size; also: potency is read from the fitted curve at half-maximal effect). An outline of the steps: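 Wild-type CHO-K1 cells (10% FBS medium) were plated overnight at 37C, exposed to compounds at 15 concentrations for 3 hr at 37C (0.76% DMSO final), and viability was read as CellTiter-Glo luminescence after 30 min at room temperature.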

Assay [18] is described as follows: qHTS assay to identify small molecule antagonists of the estrogen related receptor (ERR) signaling pathway from Tox21 library (AID 1224848). Also: nearly all actives have a fitted effect of over 50% in size. Also: potency is read from the fitted curve at half-maximal effect. In a few lines: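 Tox21 10K compounds in DMSO tested for ERR pathway antagonism in NTP's ERR cell line; 18 h, 37 C exposure; ONE-Glo luminescence.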
Assay [19] can be described thus: qHTS assay to identify small molecule agonists of the estrogen related receptor (ERR) signaling pathway from Tox21 library (AID 1224849; calls by dose curve; also: nearly all actives have a fitted effect of over 15% in size). The conditions noted are these: ERR reporter cell line, ONE-Glo luciferase, 18 h. An outline of the steps: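 Luminescent agonist read-out (One-Glo, 30-minute room-temperature incubation) following 18-hour compound treatment at 37 C of the ERR cell line, which had been plated 6 hours before dosing.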

[20] abbreviates: at 92.4 µM (top of the series) unless noted.
% is scaled to controls: 0 for no effect and ±100 for the full control effect.

`CCOP(=S)(OCC)Oc1cc(Cl)c(Br)cc1Cl`: the result in assay [1] was inactive. Besides, the Potency entry in assay [2], in assay [3], in assay [4], in assay [5], in assay [6] and in assay [7] was “inactive” in each case. In addition, the Potency entry in assay [9], in [10], in assay [11], in assay [12] and in assay [13] was “inactive” in each case. Further, the max response in assay [8] is -15.7% (inactive).

For the compound `CCC(COC(=O)c1cc(OC)c(OC)c(OC)c1)(c1ccccc1)N(C)C` (stereo not drawn), the Potency result in assay [2], in assay [4], in assay [5], in assay [14], in assay [7] and in assay [9] was “inactive” each time. In addition, the Potency result in assay [10], in assay [11], in [12], in assay [13], in assay [15] and in assay [16] was “inactive” throughout. For the same compound, the Potency in assay [6] was 26.8 µM (active).

`O=C1C(=O)c2cccc3cccc1c23`: the outcome in [1] was inactive. For the same compound, the Potency result in assay [17], in assay [2], in assay [4], in [14], in assay [9] and in assay [10] was “inactive” in each case. The Potency entry in [12], in [13] and in [16] was “inactive” each time. Also, the Potency in assay [5] is 17.4 µM (active).

As for `Nc1ccc(N=Nc2ccc(-c3ccc(N=Nc4c(S(=O)(=O)O)cc5cc(S(=O)(=O)O)c(N=Nc6ccccc6)c(O)c5c4N)cc3)cc2)c(N)c1`, the compound was classed as inactive in assay [1]. Further, the Potency in assay [17] is 11.5 µM (active). Also, the Potency result in [2], in assay [3], in [4], in [5], in [6] and in [7] was “inactive” throughout. Also, the Potency entry in assay [9], in assay [10], in [11], in [12], in [13] and in assay [15] was “inactive” throughout. For the same compound, in assay [8], the max response was 23.2% (inactive).

Regarding `COc1nn(CSP(=S)(OC)OC)c(=O)s1`, the compound was classed as inactive in assay [1]. For the same compound, the Potency entry in assay [2], in [3], in assay [4], in assay [5], in [14] and in [6] was “inactive” each time. In addition, the Potency entry in assay [7], in [9], in assay [10], in assay [11], in assay [15] and in assay [16] was “inactive” each time. Also, in assay [8], the max response is -3.23% (inactive).

As to `O=S1OC[C@@H]2[C@H](CO1)[C@]1(Cl)C(Cl)=C(Cl)[C@@]2(Cl)C1(Cl)Cl` (stereo partly drawn), the Potency in assay [17] was 20.1 µM (active). For the same compound, the Potency result in [4] and in assay [15] was “inactive” in each case.

Consider `CC[C@H]1C[C@H]2[C@@H]3CCC4=CC(=O)CC[C@@H]4[C@H]3CC[C@]2(C)[C@H]1O`, for which the outcome in assay [1] was inactive. The Potency entry in assay [17], in [2], in assay [4], in assay [7], in assay [9] and in [10] was “inactive” throughout. Moreover, the Potency entry in [11] and in assay [15] was “inactive” each time. For the same compound, the Potency in [18] is 29.8 µM (active); in [8] it was 23.9 µM (active); in [13], 21.3 µM (active). Besides, the activity change, positive = activation in assay [19] (setting [20]) is -38.2% [at 42.5 µM] (inactive).

As to `O=C(CCl)c1ccc(Cl)cc1Cl`, the call in assay [1] was inactive. Moreover, the Potency result in assay [18] and in [4] was “inactive” in each case. Besides, the activity change, positive = activation is -19% (inactive) in [19] (at 42.5 µM (top of the series)) and -9.77% (inactive) in assay [19] (at 92.4 µM (top of the series)). Further, the Potency entry is “inactive and 19 µM (active)” in assay [2]; 3.01 µM (active) in [3]; “inactive and 16.9 µM (active)” in assay [5]; 8.49 µM (active) in assay [14]; 4.25 µM (active) in [6]; 17.3 µM (active) and 2.39 µM (active) in assay [8]. The Potency is 10.7 µM (active) in assay [9]; “inactive and 23.9 µM (active)” in assay [10]; “inactive and 21.3 µM (active)” in assay [11]; “inactive and 23.9 µM (active)” in [12]; 23.9 µM (active) in assay [13].

For `COC(C)(C)CCC[C@H](C)C/C=C/C(C)=C/C(=O)OC(C)C`, the compound was classed as inactive in assay [1]. In addition, the Potency result in assay [17], in assay [2], in assay [3], in assay [4], in assay [5] and in assay [6] was “inactive” throughout. The Potency entry in [7], in assay [9], in assay [10], in assay [11], in [12] and in [13] was “inactive” throughout. Besides, in [15], the Potency result is “inactive”. Besides, in assay [19] (setting [20]), the activity change, positive = activation was -23.3% (inactive).
